Max response data for 93 compounds are collected here from PubChem BioAssay AID2314 (National Center for Advancing Translational Sciences (NCATS), 2010).

The structures appear in SMILES notation. In all, about 300,000 compounds went through this assay and about 37,000 (12%) were called active. Shown is part of a subset that was picked to be rich in actives. A number with no mark means an inactive call. Rule as the data show it: active = max response mostly above about 13% (no sharp cut-off); inactive = mostly below about 14%.

The test can be described thus: Cycloheximide Counterscreen for Small Molecule Inhibitors of Shiga Toxin. Also: read at 38.3 µM for the half of the compounds with a filed dose; 0% is about no effect. Conditions: cell reporter, cycloheximide protein synthesis inhibition counterscreen; active compounds read high. In general terms: A counterscreen serves to expose hits that act by an unwanted route or on another target.
Regarding `COc1ccc(NC(=O)CCCC(=O)c2ccccc2)cc1`, the max response is 12%.

Turning to `CCCn1nc(C(=O)N2CCCc3ccccc32)c2ccccc2c1=O`, the max response was -1.1%.

For `COc1ccc(OCc2cn3c(C)cc(C)nc3n2)cc1`, the max response is 17.1%.

As for `COc1ccccc1NC(=O)/C=C/C(=O)O`, the max response was -1.17%.

Regarding `Cc1ccnc(NC(=O)c2ccoc2C)c1`, the max response is 35.7% (active).

As for `COC(=O)c1c(C)oc(C)c1S(=O)(=O)NCc1ccc(Cl)cc1`, the max response is -1.57%.

`CC(=O)Oc1ccc(NC(=O)CCC2CCCCC2)c(C(=O)O)c1`: the max response was -3.07%.

Take `CC(C)(C)NCc1cc(Br)ccc1OC1CCCC1`: the max response was -4.63%.

On to `CCOc1ccc2[nH]c(C(=O)N/N=C/c3cccc(OC)c3OC)cc2c1`, for which the max response was 9.3%.

Consider `O=C(CSc1nc2ccc(Nc3nc(N4CCOCC4)nc(N4CCOCC4)n3)cc2s1)NCc1ccco1`, for which the max response was -3.23%.

For `O=C(CSc1cccc[n+]1[O-])NCCCc1ccccc1`, the max response is 10.3%.

As to `COC(=O)c1ccc(Nc2ncnc3sccc23)cc1`, the max response was 39.2% (active).

For the compound `CC[C@]1(O)CC2CN(CCc3c([nH]c4ccccc34)[C@@](C(=O)OC)(c3cc4c(cc3OC)N(C=O)[C@H]3[C@@](O)(C(=O)OC)[C@H](OC(C)=O)[C@]5(CC)C=CCN6CC[C@]43[C@@H]65)C2)C1` (stereo partly drawn), the max response is -6.26%.

Turning to `CSc1ncccc1C(=O)NCc1ccccc1Cl`, the max response was 2.57%.

Consider `COC(=O)C(C)n1cnc2c(nnn2-c2cccc(Cl)c2)c1=O` (stereo not drawn), for which the max response is -1.58%.

On to `Cc1ccc(S(=O)(=O)Nc2nc(C)cc(N/N=C/c3ccc(O)cc3)n2)cc1`, for which the max response was -2.44%.

On to `Cc1cccc(C)c1NC(=O)C(Cl)C(=O)c1ccccc1` (stereo not drawn), for which the max response was -3.97%.

As to `CCOC(=O)N1CCN(S(=O)(=O)N2CCCC(C(=O)NCCCN3CCC(C)CC3)C2)CC1` (stereo not drawn), the max response is 1.6%.

Regarding `COc1ccccc1CNC(=O)c1ccc(N(C)S(=O)(=O)c2ccc(C)cc2)cc1`, the max response is -0.735%.

Regarding `O=C(NCc1ccccn1)c1cc(-c2ccccc2Cl)on1`, the max response was 38.8% (active).

Regarding `CCc1nc2ccc(C(=O)N3CCN(c4cccc(Cl)c4)CC3)cc2nc1CC`, the max response is -0.581%.

Take `O=c1[nH]c(NCCO)nnc1Cc1ccc(Cl)cc1`: the max response was -3.78%.

As for `O=C(NC(=O)c1ccccc1)NC(=O)c1ccccc1`, the max response is 8.89%.

As for `CCOc1cccc(-n2nnnc2-c2ccc(OC)cc2)c1`, the max response was -3.31%.

As for `Cc1c(C(=O)NCCN(C)C)oc2ccc(S(=O)(=O)N3CCCC3)cc12`, the max response was 2.66%.

On to `Cc1ccc2[nH]c(C(=O)O)c(NC(=O)c3ccccc3[N+](=O)[O-])c2c1`, for which the max response was -2.43%.

With `Clc1ccc(-c2cc(C3CCNCC3)[nH]n2)c(Cl)c1`, the max response is 9.48%.

As for `Cc1ccc2c(c1)c1ncnc(N3CCc4ccccc4C3)c1n2C`, the max response was 42.1% (active).

With `C/C(=N\NC(=O)c1ccc(NS(=O)(=O)c2cccs2)cc1)c1ccc2ccccc2c1`, the max response was 7.4%.

As for `Cc1ccc(C)c(NC2=NCC(=O)N2c2ccc3c(c2)OCCO3)c1`, the max response is 17.5% (active).

In the case of `COc1ccccc1CN1CCN(Cc2cc(OC)c(OC)cc2OC)CC1`, the max response is 3.57%.

`CCCCN(C)CCNC(=O)C1CCCN(S(=O)(=O)c2cccc3nsnc23)C1` (stereo not drawn): the max response was -7.69%.

As to `Clc1ccc(-n2nnnc2-c2cnc(-c3ccccn3)nc2-c2cccs2)cc1`, the max response was -3.52%.

Consider `Cc1ccccc1-n1cc(CNC(=O)CC2C(=O)NCCN2C/C=C/c2ccccc2)cn1` (stereo not drawn), for which the max response was 0.457%.

As for `CCOc1ccc2c(c1)C(c1ccc(C)cc1)=NNC(c1ccc(C)cc1)=N2`, the max response is 54.8% (active).

As for `COc1ccc(NC(=O)CS(=O)(=O)c2ccccc2)cc1`, the max response is 26.3% (active).

`O=C(c1cn2ccccc2n1)N1CCc2c([nH]c3ccccc23)C1c1ccccn1` (stereo not drawn): the max response was 3.01%.

As to `Cc1cccc(-n2c(O)c(C=Nc3ccccc3N)c(=O)[nH]c2=O)c1`, the max response was 39.4% (active).

With `CCc1nc(SCC(=O)NNC(=O)c2ccc(C)cc2)c2ccccc2n1`, the max response is -3.44%.

Regarding `Cc1ccc(OCCCC(=O)N2CCOCC2)c(C)c1`, the max response is 51.4% (active).

`COC(=O)c1cccc(C(=O)N2CCCC(Nc3ccc4c(c3)OCCO4)C2)c1` (stereo not drawn): the max response was -1.68%.

Take `Cc1cc(Nc2ccccc2)n(CCC#N)n1`: the max response was -3.59%.

Take `Cc1csc(NC(=O)CN2CCCCCC2)n1`: the max response is 2.46%.

As to `Cc1cccc(NC(=O)CSCC(=O)Nc2nnc(C3CC3)s2)c1`, the max response is 6.4%.

As for `CC(=O)Nc1ccc(S(=O)(=O)N2CCN(C3CCCCCCC3)CC2)cc1`, the max response is -5.2%.

Regarding `CC(=O)c1c(C)oc2ccc(NS(=O)(=O)c3ccc(C(=O)O)cc3)cc12`, the max response is -0.66%.

Regarding `Cc1ccnc(N2C(=O)c3ccc([N+](=O)[O-])cc3C2=O)c1`, the max response is -0.576%.

On to `O=C(C1CCCN(S(=O)(=O)c2ccc([N+](=O)[O-])cc2)C1)N1CCCCC1` (stereo not drawn), for which the max response was 1.11%.

In the case of `CC1CCCN(CCOCCOc2ccccc2-c2ccccc2)C1` (stereo not drawn), the max response was -1.97%.

Regarding `CCOc1ccc(C(=O)Nc2ccc(S(=O)(=O)Nc3cc(C)on3)cc2)cc1`, the max response was -5.61%.

With `CCOP(=O)(OCC)C(Nc1cccc(C)c1)c1ccc(F)cc1` (stereo not drawn), the max response was -1.31%.

For the compound `CCCCC(CCC(=O)Nc1ccc(C(=O)OCC)cc1)C(=O)O` (stereo not drawn), the max response is 0.691%.

As to `CC(=O)Nc1ccccc1C(=O)OCC(=O)c1cccc2ccccc12`, the max response is 7.37%.

As for `COc1ccc(C2=NS(=O)(=O)N(C)C(C(=O)N3CCCCC3)=C2)cc1`, the max response was 0.248%.

`COc1ccc(NC(=O)CCCC2CCCCC2)c(OC)c1`: the max response is 31.1% (active).

In the case of `Cc1cc(C(=O)NC2CCCc3c2cnn3-c2cccc(C)c2C)c(C)o1` (stereo not drawn), the max response is 0.915%.

`COC(=O)c1ccc(C(=O)OC)c(NC(=S)N2CCCCC2)c1`: the max response is 1.84%.

In the case of `c1ccc2c(NC3C4CC5CC(C4)CC3C5)nc(N3CCOCC3)nc2c1` (stereo not drawn), the max response was -3.82%.

As to `O=C1CSC(c2cccc(F)c2)N1c1ccc(O)cc1` (stereo not drawn), the max response is -1.44%.

Turning to `O=C(Nc1ccccc1)Nc1nnc(COc2ccccc2F)s1`, the max response is 0.805%.

With `Cc1cc(/C=N/n2cnnc2)c(C)n1-c1cccc(C(=O)O)c1`, the max response is 4.01%.

Turning to `Cc1ccc(NS(=O)(=O)c2ccc3c(c2)NC(=O)CO3)cc1`, the max response was -9.63%.

`C=CCNC(=S)NNc1ncnc2sc3c(c12)CC(C)(C)OC3`: the max response is -1.51%.

Turning to `N=c1n(CCc2ccccc2)c2ccccc2n1Cc1ccccc1F`, the max response is -8.79%.

As for `COc1ccccc1CNC(=O)C1CCN(S(C)(=O)=O)CC1`, the max response is -1.24%.

In the case of `O=C(O)c1ccc(OCC2CCCO2)cc1` (stereo not drawn), the max response is -2.17%.

Turning to `COc1ccccc1N=C(C)C1=C(O)COC1=O`, the max response is -3.1%.

For `CCOc1ccc(NC(=O)N(CCC(C)C)C(C)c2ccco2)cc1` (stereo not drawn), the max response is 8.57%.

As to `C=CCc1cccc2cc(C(=O)Nc3ccc(NC(C)=O)cc3)c(=O)oc12`, the max response is 7.03%.

Regarding `Cc1cccc(NC(=O)C(C)SCc2ccccc2)c1` (stereo not drawn), the max response is 21.6% (active).

On to `CSc1nc2sc3c(c2c(=O)[nH]1)CCc1ccccc1-3`, for which the max response is -2.09%.

For `CCc1ccccc1NC(=O)[C@@H]1CCC(=O)N1C1OC(=O)c2c1ccc(OC)c2OC` (stereo partly drawn), the max response was -2.07%.

In the case of `Oc1ccc(-c2nncn2-c2ccccc2)cc1`, the max response is 1.52%.

As for `COc1ccc(-n2nnnc2SCc2nc(N)nc(N3CCOCC3)n2)cc1`, the max response is -3.81%.

For the compound `Cc1cccc(Nc2nc3c(S(=O)(=O)c4ccccc4)nnn3c3ccccc23)c1C`, the max response is -2.93%.

As to `CC(C)C(=O)Nc1c(C(=O)c2ccc(F)cc2)oc2ccccc12`, the max response was -1.75%.

As to `CN1/C(=c2/s/c(=C3/C(=O)N(c4ccccc4)NC3=Nc3ccccc3)n(C)c2=O)C(C)(C)c2ccccc21`, the max response is -0.907%.

As to `COc1cccc(NC(=O)NCc2ccc(F)cc2)c1`, the max response is 10.4% (active).

With `COc1nc(NCc2ccc(Cl)cc2)nc(OC)n1`, the max response is 9.12%.

Take `CCCOc1ccc(N/C=C/C(=O)C(C)(C)C)cc1`: the max response was 33% (active).

In the case of `CCN(CC)C(=O)Oc1ccc(OC(=O)N(CC)CC)cc1`, the max response was 19%.

`COCCn1cnc2c1c(=O)n(CC(=O)NN)c(=O)n2Cc1ccccc1`: the max response was -14.6%.

Turning to `COc1ccc(C(=O)NC2CC(C)(C)Cc3c2cnn3-c2ccccc2C)o1` (stereo not drawn), the max response was -0.937%.

Take `CCn1c(C(O)c2cc(OC)ccc2OC)nc2ccccc21` (stereo not drawn): the max response is 5.8%.

With `CC(=O)c1cc(-c2ccccc2)n(CCC(=O)NC2CCCCCC2)c1C`, the max response is -2.48%.

With `Cc1ccc(S(=O)(=O)/N=S(\C)C(C)C)cc1` (stereo not drawn), the max response is -5.61%.

In the case of `Cc1ccccc1N1CCN(C2CCCN(C(=O)c3cn4c(C)cccc4n3)C2)CC1` (stereo not drawn), the max response is -1.34%.

As to `Cc1ccc(S(=O)(=O)N(C)C)cc1NC(=O)C1Cc2ccccc2CN1C(=O)c1ccco1` (stereo not drawn), the max response is -2.92%.

In the case of `CCOC(=O)c1c(NC(=O)C2CCN(S(=O)(=O)c3ccc(Cl)cc3)CC2)sc2c1CCCC2`, the max response is 25.4% (active).

In the case of `Cc1cccc(N2C(=O)NC(=O)/C(=C\c3cnn(-c4ccccc4)c3)C2=O)c1`, the max response is 25.1% (active).

Consider `O=c1oc2ccccc2cc1-c1csc(Nc2ccc(O)cc2)n1`, for which the max response is 46% (active).

On to `CCNc1nc(-c2cc3ccccc3o2)cs1`, for which the max response is 58% (active).

Turning to `Cc1c(Cl)c([N+](=O)[O-])nn1CCCC(=O)NC(C)c1ccccc1` (stereo not drawn), the max response is 0.248%.
